Values joined by “and” are separate entries in the source; they are usually repeats but may differ in a detail not shown here. Identical values can stand only once.
Key:
Assay type in all cases: functional
[1] = molecular target: Solute carrier family 2, facilitated glucose transporter member 1 (Homo sapiens) (UniProt P11166); assay: ST_JUDE_LEISH: Cytotoxicity at 2uM final concentration against transgenic Leishmania Mexicana promastigotes LmGLUT1 that are glucose transport deficient and complemented with the human glucose transporter GLUT1. Activity is measured by DNA content using SYBR green in vitro
Solute carrier family 2, facilitated glucose transporter member 1 (Homo sapiens), sequence (P11166 whole entry): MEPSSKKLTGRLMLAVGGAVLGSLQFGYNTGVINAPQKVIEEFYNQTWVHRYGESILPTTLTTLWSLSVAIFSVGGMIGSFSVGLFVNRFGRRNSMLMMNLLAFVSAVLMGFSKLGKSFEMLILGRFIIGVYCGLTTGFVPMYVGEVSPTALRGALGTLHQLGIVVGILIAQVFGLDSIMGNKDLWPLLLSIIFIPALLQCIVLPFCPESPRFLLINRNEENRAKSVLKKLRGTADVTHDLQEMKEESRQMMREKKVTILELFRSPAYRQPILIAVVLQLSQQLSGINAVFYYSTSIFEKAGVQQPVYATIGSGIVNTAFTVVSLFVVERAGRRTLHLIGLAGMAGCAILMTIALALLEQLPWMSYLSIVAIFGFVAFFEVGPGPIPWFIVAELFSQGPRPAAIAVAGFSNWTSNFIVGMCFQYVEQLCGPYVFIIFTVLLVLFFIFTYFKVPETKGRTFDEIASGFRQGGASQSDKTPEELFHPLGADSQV

[2] = molecular target: Hexose transporter 1 (Plasmodium falciparum) (UniProt O97467); assay: ST_JUDE_LEISH: Cytotoxicity at 2uM final concentration against transgenic Leishmania Mexicana promastigotes LmPfHT that are glucose transport deficient and complemented with the Plasmodium falciparum hexose transporter. Activity is measured by DNA content using SYBR green in vitro
[3] = molecular target: Glucose transporter (Leishmania mexicana) (UniProt O61059); assay: ST_JUDE_LEISH: Cytotoxicity at 2uM final concentration against transgenic Leishmania Mexicana promastigotes LmGT2 that are glucose transport deficient and complemented with the L. Mexicana glucose transporter 2. Activity is measured by DNA content using SYBR green in vitro

Structure (SMILES) | inhibition [1] | inhibition [2] | inhibition [3]
N=C(N)NC(=O)Nc1cc(Cl)c(Cl)c(C(F)(F)F)c1 | 2.87% | 3.46% | 1.58%
COc1cc(SC)c(Br)cc1-c1nc2ccncc2[nH]1 | 3.09% | 2.12% | 4.52%
COc1ccc2nccc(N3CCC(NCCNCc4ccc5c(n4)NC(=O)CO5)C3)c2n1 (configuration not stated) | 1.29% | 1.28% | 1.15%
CC(C)(C)c1ccc2nccc(Nc3cccc(O)c3)c2c1 | 2.99% | 2.35% | 2.33%
CCC(C)(C)c1ccc(N2C(N)=NC(N)=NC2(C)C)cc1 | -2.05% | -1.28% | -2.78%
CCCc1cc(N2CCC(N(CC)CC)C2)nc(Nc2ccc(OC)cc2)n1 (configuration not stated) | 3.16% | 3.72% | 1.91%
COc1ccc(CCn2c(=N)c(C(=O)NCc3ccccc3)cc3c(=O)n4ccccc4nc32)cc1 | 12.9% | 12.8% | 8.6%
CCc1cn(CCS(C)(=O)=O)c2ccc(C(=O)N[C@@H](Cc3ccccc3)[C@H](O)CNC(C)(C)CCCC(C)C)cc12 | 5.26% | 4.33% | 6.22%
CCOC(=O)N1CCN(CCCNc2c3ccccc3nc3ccccc23)CC1 | 6.23% | 4.08% | 1.91%
O=C(Nc1ccc2c(c1)CCN2C1CCN(Cc2ccc(C(F)(F)F)cc2F)C1)c1ccco1 (configuration not stated) | 1.38% | 0.47% | 1.6%
CC1CCCN(C(=O)c2cc(-c3ccccn3)nc3c(Cl)cccc23)C1 (configuration not stated) | 2.19% | 1.26% | 1.25%
O=C(c1cc2nc3c(c(C(F)(F)F)n2n1)CCc1ccccc1-3)N1CCN2CCCC2C1 (configuration not stated) | 2.06% | 2.1% | 2.07%
CC(C)C[C@@H](C(=O)Nc1ccc(Cc2ccc(NC(=O)[C@H](CC(C)C)N(C)C(=O)OC(C)(C)C)cc2)cc1)N(C)C(=O)OC(C)(C)C | 0.03% | -1.12% | -0.46%
COc1ccc(C(=O)CCC(=O)N(Cc2ccc(-c3ccc(CNCCc4ccc(S(C)(=O)=O)cc4)cn3)cc2)Cc2ccc3c(c2)OCO3)cc1F | 1.12% | -0.05% | -0.58%
Cc1cc(NC(=O)NCCN2CCC(NC(=O)c3ccc(C(F)(F)F)cc3)CC2)c2ccccc2n1 | 0.67% | 0.01% | -0.57%
O=C(COc1ccccc1)Nn1cnc2ccccc21 | 3.76% | 0.83% | 0.3%
COc1ccccc1CN1CCC(CNC(=O)c2cc(-c3ccc(N(C)C)cc3)cs2)C1 (configuration not stated) | 15.2% | 11.8% | 10.9%
COc1ccc(N2CCN(CCCCNC(=O)c3ccc(NC(=O)c4ccc(Cl)cc4)cc3)CC2)c(OC)c1 | 9.13% | 8.66% | 8.5%
CCOc1c(CNCCCNc2cc(=O)c3ccccc3[nH]2)cc(I)cc1C(C)(C)C | -0.21% | 1.18% | 0.27%
CCOC(=O)c1ccc(-c2cnc(N)c(-c3nc4cccc(C)c4[nH]3)c2)cc1 | 6.18% | 6.96% | 4.47%
CC(C)(Oc1ccc(Cl)cc1)C(=O)NCCC1CCN(CCCCCNC(=O)/C=C/c2ccc(Cl)c(Cl)c2)CC1 | 6.53% | 7.08% | 2.35%
O=C(NCCc1ccccc1)N(Cc1ccc(-c2cccc(CN3CCNCC3)c2)cc1)C1CCN(Cc2ccccc2)CC1 | 1.57% | 1.61% | 0.74%

Structure (SMILES) | inhibition [1] | inhibition [2] | inhibition [3]
COc1ccc(-c2cc(C(=O)N[C@@H](CC3CCCCC3)C(=O)NCCN3CCCCC3)ccc2O)cc1 | -0.43% | -0.56% | -0.35%
CC1CN(c2cnn(Cc3ccc(NC(=O)Nc4cccc(C(F)(F)F)c4)cc3)c(=O)c2Cl)CC(C)N1 (configuration not stated) | 3.97% | 3.35% | -1.12%
CC=CCON1C(=N)NC(=N)NC1(C)C | 1.93% | 1.47% | 1.8%
Cc1nc2ccccc2c(O)c1-c1ccc(Cl)cc1 | 1.42% | -1.38% | -1.04%
Cc1ccc(-c2nc3cc(C(=O)NC4CCC(N5CCCc6ccc(C#N)cc6C5)CC4)ccc3[nH]2)cc1 (configuration not stated) | -1.44% | -0.52% | 5.12%
c1cc(CNc2ncc(-c3ccsc3)c(-c3nccs3)n2)ccn1 | 7.08% | 9.37% | 6.45%
CN1CCN(c2ccnc3cc4ccccc4cc23)CC1 | -3.09% | -3.08% | -0.9%
COc1ccccc1-c1[nH]c2ccccc2c1CN1CCC(c2c(C)cccc2C)CC1 | 16.3% | 16.1% | 11%
CCc1ccc(CN2CCC(CNC(=O)c3cc(-c4cccc(Cl)c4)cs3)C2)cc1 (configuration not stated) | -0.66% | -0.84% | -4.94%
COc1ccc(NC(=O)c2ccc(-c3nc(-c4ccccc4)cs3)cc2)cc1N1CCN(C)CC1 | 9.73% | 8.4% | 9.79%
CCc1ccc(NC(=O)N(CCCN2CCN(C)CC2)Cc2csc(-c3ccc(CNCc4ccccc4)cc3)n2)cc1 | -1.59% | -0.93% | 3.09%
COc1cccc2c(N/N=C/c3ccccc3[N+](=O)[O-])cc(C)nc12 | 0.15% | 0.03% | 0.39%
COc1ccc(CNC2CCN(C)CC2)cc1-c1cccc(S(=O)(=O)NCc2ccccc2)c1 | 1.72% | 1.62% | 0.24%
CC1CN(Cc2cccc(-c3ccc(-c4nc5ccccc5[nH]4)cc3)c2)CC(C)O1 (configuration not stated) | 3.06% | 4.42% | 2.3%
COc1cccc(CC(=O)NC2CCN(c3ccnc4cc(Cl)ccc34)C2)c1 (configuration not stated) | 0.02% | -0.46% | 1.48%
CS(=O)(=O)N(c1cccc(F)c1)c1cc(C(=O)N[C@@H](Cc2ccccc2)[C@H](O)CNCc2cccc(C(F)(F)F)c2)cc(N2CCCC2=O)c1 | -2.34% | -1.22% | -0.57%
CC(C)(C)c1ccc(CN2CCC(CNC(=O)c3cc(-c4cccc(F)c4)cs3)C2)cc1 (configuration not stated) | 4.3% | 4.53% | 4.16%
O=C(Nc1cccc(-c2csc(NC(=O)c3ccc4ccccc4c3)n2)c1)c1ccc2ccccc2c1 | 1.53% | 1.22% | 0.66%
CCCCCCCOc1ccc(NC(=O)Nc2ccc(Cn3ncc(N4CCCNCC4)c(Cl)c3=O)cc2)cc1 | -2.91% | -0.57% | -1.59%
CCn1c(-c2nonc2N)nc2c(-c3cccc(NC(=O)Nc4ccc(C(F)(F)F)cc4)c3)ncc(OCCCN)c21 | 2.98% | 2.48% | 3.54%
O=c1cc(NCCCNCc2cc3c(Cl)cc(Cl)cc3[nH]2)[nH]c2ccccc12 | -0.67% | -0.16% | -0.14%
Cc1cc(Cl)ccc1N(Cc1ccccc1)c1ccnc(Cl)n1 | 1.11% | 1.68% | 0.11%

Structure (SMILES) | inhibition [1] | inhibition [2] | inhibition [3]
O=C(NCc1ccc(Cl)c(Cl)c1)c1ccc(C2CCCN(Cc3ccc4[nH]cnc4c3)C2)cc1 (configuration not stated) | 5% | 9.77% | 6.17%
Cc1cccc2nc(-c3cccc(-c4cccc(CN5CCCC5CN)c4)c3)[nH]c12 (configuration not stated) | -0.26% | -1.1% | -2.17%
CC=CC1CCNC(C(O)c2ccnc3ccc(OC)cc23)C1 (configuration not stated) | 2.16% | 2.5% | 2.9%
COc1cc2c(cc1C(F)(F)F)N(C(=O)Nc1ccc(Br)cn1)CC2 | -0.2% | 0.68% | -1.31%
CS(=O)(=O)Cc1ccc(Nc2ncc(Cl)c(Nc3cccnc3C(N)=O)n2)cc1 | 28.2% | 32.1% | 23%
N=C(N)NN=CC(=O)Nc1ccc(C(F)(F)F)cc1 | -0.81% | -0.97% | 3.39%
c1ccc(CN2CCC(NCc3ccccc3-c3cccc(CNC4CCCC4)c3)CC2)cc1 | 6.21% | 2.62% | 7.14%
COc1cc(NC(=O)Nc2ccc(Br)cc2C(=O)Nc2ccc(Br)cc2)cc(OC)c1OC | 5.51% | 4.2% | 5.3%
Cc1cc2c(cc1C(F)(F)F)N(C(=O)Nc1cc(OCCN(C)C)cc(C(F)(F)F)c1)CC2 | -0.72% | -1.6% | -0.42%
COC(=O)[C@@H](NC(=O)[C@H](Cc1ccc(OC)c(OC)c1)Nc1ccc(C#N)c2ccccc12)c1ccc(O)cc1 | 10.1% | 16.6% | 6.41%
CC1CCN(CC[C@H]2CCCN2S(=O)(=O)c2cccc(NC(=O)c3cc4ccccc4s3)c2)CC1 | 4.95% | 6.97% | 3.15%
COc1ccc(Nc2nccc(N3CCC(NC(=O)Nc4cccc(C(C)=O)c4)C3)n2)cc1 (configuration not stated) | -3.73% | 0.98% | 3.49%
COc1cccc(C(=O)NC(c2ccccc2OC)c2cc(Cl)c3cccnc3c2O)c1 (configuration not stated) | -1.87% | -2.45% | 0.13%
O=C(Nc1ccc(OC2CCN(CC3CC3)CC2)c(Cl)c1)c1ccc2ncccc2c1 | 8.41% | 9.49% | 7.58%
CCOC(=O)c1ccc(OCCCCCCOc2ccc(Br)cc2)cc1 | 1.32% | 4.52% | -0.5%
Cc1ccccc1C1CCN(C2CCC(NC(=O)c3cc4cc(Cl)ccc4o3)CC2)CC1 (configuration not stated) | 1.84% | 1.17% | 3.04%
O=C(NCc1cccnc1)C(c1cc2ccccc2o1)N1CCN(C(c2ccccc2)c2ccccc2)CC1 (configuration not stated) | 1.36% | 2.1% | 0.65%
CN1CCCN(Cc2ccc(-c3cccc(NC(=O)c4ccc(F)cc4)c3)cc2)CC1 | 19.9% | 13.8% | 12.4%
C[C@H](CNc1ccnc(Nc2ccc3[nH]c(=O)[nH]c3c2)n1)c1ccccc1 | -1.01% and -1.44% | -0.33% and -0.77% | -0.13% and 0.71%
O=C(Cn1c(=O)cnc2ccccc21)Nc1cccc(C(=O)Nc2cccc(C(F)(F)F)c2)c1 | 1.09% | 3.37% | 1.93%

From ChEMBL document CHEMBL3433997, “St. Jude Leishmania screening dataset” (2016)
